The record followed here is PubChem BioAssay (Tox21).

Each structure is given as a SMILES string. Inconclusive results are not listed. Unmarked numbers belong to inactive results. The call rests on the fitted dose curve; in most records, active means well fitted cell-killing curve with a large enough effect in the repeat runs; inconclusive means weak or mixed curves, or effect the other way; inactive means flat fitted curve, though single readings scatter.
On the % scale 0 is the no-effect control and ±100 the full control effect.

A short description of this assay: qHTS RealTime-Glo MT Cell Viability Assay in HepG2 cells - 0 hour (AID 1224889). Further: nearly all actives have a fitted effect of over 50% in size. The note with it: RealTime-Glo luminescence; series mostly up to 76.8 µM; activity change, negative = cytotoxicity: at the top concentration. The method in brief: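 HepG2 suspension premixed with RealTime-Glo reagents is plated at 600 cells per well and left 5 h at 37 C/5% CO2. Compounds in DMSO then go in, and bioluminescence reflecting viable cell number is recorded over 40 h.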
(qHTS replaces the single test concentration by a dilution series.)
As to `Oc1cccc2[nH]ccc12`, the “activity change, negative = cytotoxicity” value is 2.24% [at 35.3 µM]. `CCN(CC)CCNC(=O)c1cc(Cl)c(N)cc1OC`: the “activity change, negative = cytotoxicity” value was 5.64% [at 35.3 µM]. Under `CCCCOC(=O)CCCCC(=O)OCCCC` stands -11.2%; under `CCN(CC)c1cccc(O)c1`, 6.3%; under `O=C(c1ccccc1)C1CCC1`, 3.29%.
